Records with an inconclusive call do not appear. Active and inactive are the calls of the source. Unless noted, calls follow the shape of the full dose curve.
How the values were obtained:
[1] = Nuclear factor erythroid 2-related factor 2/antioxidant responsive element (Nrf2/ARE) small molecule agonists: qHTS cell viability counter screen in human keratinocytes (AID 1919968; active = well fitted curve in the direction sought with a large enough effect in the repeat runs; an effect the other way counts as inactive or inconclusive; also: nearly all actives have a fitted effect of over 55% in size)
How it was run: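 Parallel cytotoxicity read: KeratinoSens HaCaT cells, compound treatment 23 h, viability by CellTiter-Fluor fluorescence 1 h post-reagent.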

[2] = Nuclear factor erythroid 2-related factor 2/antioxidant responsive element (Nrf2/ARE) small molecule agonists: luciferase reporter gene qHTS assay in human keratinocytes (AID 1919969); also: nearly all actives have a fitted effect of over 35% in size
[3] = target: Gonadotropin-releasing hormone receptor (Homo sapiens) (UniProt P30968); test: Human gonadotropin-releasing hormone receptor (GnRHR) small molecule agonists, calcium flux assay in GnRHR-HEK293 cells (AID 1920063); also: nearly all actives have a fitted effect of over 35% in size
Gonadotropin-releasing hormone receptor (Homo sapiens), sequence (P30968 whole entry, looked up): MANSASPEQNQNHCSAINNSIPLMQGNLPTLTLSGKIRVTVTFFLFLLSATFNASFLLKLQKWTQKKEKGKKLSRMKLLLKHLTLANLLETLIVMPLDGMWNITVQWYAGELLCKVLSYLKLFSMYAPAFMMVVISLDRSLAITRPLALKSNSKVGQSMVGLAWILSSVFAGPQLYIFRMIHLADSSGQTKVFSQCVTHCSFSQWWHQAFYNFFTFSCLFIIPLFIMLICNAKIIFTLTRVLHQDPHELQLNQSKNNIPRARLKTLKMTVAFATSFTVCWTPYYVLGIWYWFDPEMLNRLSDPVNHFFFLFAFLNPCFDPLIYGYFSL
How it was run: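 Calcium flux, agonist mode, human GnRHR stably integrated in HEK293; dye 1 h at 37 C before compound; Ex/Em=480/540 kinetic read, 3 min; 15 concentrations, triplicate.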

[4] = target: KiSS-1 receptor (Homo sapiens) (UniProt Q969F8); test: Human kisspeptin (KISS1R) small molecule agonists, calcium flux assay in KISS1R-HEK293 cells (AID 1920064; active = well fitted curve in the direction sought with a large enough effect in the repeat runs; an effect the other way counts as inactive or inconclusive)
KiSS-1 receptor (Homo sapiens), sequence (Q969F8 whole entry, looked up): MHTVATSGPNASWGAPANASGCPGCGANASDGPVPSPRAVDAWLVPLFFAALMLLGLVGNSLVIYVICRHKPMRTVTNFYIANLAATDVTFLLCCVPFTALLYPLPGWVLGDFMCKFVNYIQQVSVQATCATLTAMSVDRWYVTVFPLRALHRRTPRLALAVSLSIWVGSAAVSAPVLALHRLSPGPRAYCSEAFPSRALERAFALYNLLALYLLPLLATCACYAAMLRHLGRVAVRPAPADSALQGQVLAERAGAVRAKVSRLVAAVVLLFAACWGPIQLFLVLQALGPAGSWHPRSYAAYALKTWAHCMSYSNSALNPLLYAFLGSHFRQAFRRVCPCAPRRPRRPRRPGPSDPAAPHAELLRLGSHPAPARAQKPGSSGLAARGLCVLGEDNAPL
How it was run: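 Triplicate 15-concentration series were applied to dye-loaded human KISS1R HEK293 cells, and agonist-evoked calcium fluorescence was captured for 3 min.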

[5] = G protein-coupled receptor (GPCR) small molecule agonists, calcium flux assay: HEK293 wild type cell line counter screen (AID 1920065)
How it was run: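 Non-specific calcium responders were flagged by adding DMSO-dissolved compounds to dye-loaded cells and reading 480/540 nm fluorescence each second for 3 min; ATP served as positive control.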

[6] = p53 small molecule agonists, cell-based qHTS assay with human liver microsomes (AID 1963577)
How it was run: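 Compounds act here after metabolic activation: human liver microsomes and NADPH, both at 0.5 mg/mL final, were co-added to p53RE-bla cells. Incubation ran 16 h at 37 C, followed by LiveBLAzer detection.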

[7] = p53 small molecule agonists, cell-based qHTS assay with rat liver microsomes (AID 1963578)
How it was run: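 Read-out is beta-lactamase reporter fluorescence (LiveBLAzer, 2 h, room temperature, dark) in p53RE-bla cells treated 16 h at 37 C with compound, rat liver microsomes and NADPH, both 0.5 mg/mL final.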

[8] = p53 small molecule agonists, cell-based qHTS assay with human liver microsomes: qHTS cell viability counter screen (AID 1963579); also: nearly all actives have a fitted effect of over 45% in size
How it was run: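 Cells carrying the p53 response-element beta-lactamase reporter are treated for 16 h at 37 C with test compounds in the presence of human liver microsomes and NADPH (both 0.5 mg/mL final); ATP-based CellTiter-Glo luminescence then reports viability.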

[9] = p53 small molecule agonists, cell-based qHTS assay with rat liver microsomes: qHTS cell viability counter screen (AID 1963580); also: nearly all actives have a fitted effect of over 45% in size
How it was run: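 Rat liver microsome (0.5 mg/mL final) and NADPH (0.5 mg/mL final) co-incubation with compounds for 16 h at 37 C on HCT-116 p53RE-bla cells; cytotoxicity taken from intracellular ATP luminescence.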

[10] = p53 small molecule agonists, cell-based qHTS assay (AID 1963582; active = well fitted activation curve with a large enough effect in the signal ratio in the repeat runs, not every such curve was filed as active; the % refers to the signal ratio)
How it was run: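 Beta-lactamase reporter cells (p53RE-bla) treated with compounds for 16 h at 37 C; FRET substrate, 2 h, room temperature; fluorescence intensity.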

[11] = target: 5-hydroxytryptamine receptor 2A (Homo sapiens) (UniProt P28223); test: 5-hydroxytryptamine receptor 2A (HTR2A) small molecule agonists, cell-based qHTS assay (AID 1963587); also: nearly all actives have a fitted effect of over 30% in size
5-hydroxytryptamine receptor 2A (Homo sapiens), sequence (P28223 whole entry, looked up): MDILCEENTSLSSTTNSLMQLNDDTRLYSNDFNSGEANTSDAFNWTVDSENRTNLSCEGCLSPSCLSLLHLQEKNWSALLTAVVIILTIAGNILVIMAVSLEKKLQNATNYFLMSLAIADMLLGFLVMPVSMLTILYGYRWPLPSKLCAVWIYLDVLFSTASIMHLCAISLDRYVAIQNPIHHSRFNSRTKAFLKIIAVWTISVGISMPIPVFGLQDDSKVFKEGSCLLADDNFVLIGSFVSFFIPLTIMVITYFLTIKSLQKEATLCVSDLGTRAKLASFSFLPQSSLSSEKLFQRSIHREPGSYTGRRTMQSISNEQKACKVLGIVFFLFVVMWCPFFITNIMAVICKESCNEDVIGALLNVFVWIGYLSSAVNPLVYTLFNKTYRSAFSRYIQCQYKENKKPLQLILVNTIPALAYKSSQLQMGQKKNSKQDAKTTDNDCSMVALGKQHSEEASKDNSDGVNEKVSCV
How it was run: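 Kinetic calcium-flux fluorescence (2 min, 1 sec intervals) after compound addition in agonist mode. HTR2A-CHO cells were cultured 18 h, then dye-loaded 1 h at 37 C.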

[12] = target: Muscarinic acetylcholine receptor M1 (Homo sapiens) (UniProt P11229); test: Cholinergic receptor muscarinic 1 (CHRM1) small molecule agonists, cell-based qHTS assay (AID 1963589); also: nearly all actives have a fitted effect of over 35% in size
Muscarinic acetylcholine receptor M1 (Homo sapiens), sequence (P11229 whole entry, looked up): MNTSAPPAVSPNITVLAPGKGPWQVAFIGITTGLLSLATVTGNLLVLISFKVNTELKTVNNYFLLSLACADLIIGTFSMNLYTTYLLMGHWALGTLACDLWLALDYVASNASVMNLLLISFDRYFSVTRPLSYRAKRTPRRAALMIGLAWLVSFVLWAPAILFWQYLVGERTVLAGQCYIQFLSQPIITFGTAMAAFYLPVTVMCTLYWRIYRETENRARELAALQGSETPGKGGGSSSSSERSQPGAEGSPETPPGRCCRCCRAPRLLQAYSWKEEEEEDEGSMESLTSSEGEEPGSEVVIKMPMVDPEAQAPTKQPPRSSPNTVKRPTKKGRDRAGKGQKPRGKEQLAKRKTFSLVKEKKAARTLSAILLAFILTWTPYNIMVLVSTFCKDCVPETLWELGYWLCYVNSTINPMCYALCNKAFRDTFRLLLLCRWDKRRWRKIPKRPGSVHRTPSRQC
How it was run: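 qHTS, 15-point titration, 3 independent runs: compounds pin-transferred onto dye-loaded CHRM1-CHO cells (human M1), calcium fluorescence followed every second to detect agonism.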

[13] = cAMP Responsive Elements (CRE) small molecule agonists, cell-based qHTS assay (AID 1963590)
How it was run: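 Quantitative HTS for CRE agonists: HEK 293T CRE-bla cells, overnight plating, 3 h compound incubation at 37 C/5% CO2, then 2 h room-temperature LiveBLAzer B/G FRET substrate loading.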

[14] = cAMP Responsive Elements (CRE) small molecule antagonists, cell-based qHTS assay (AID 1963591; active = well fitted inhibition curve with a large enough effect in the signal ratio in the repeat runs, not every such curve was filed as active; the % refers to the signal ratio)
How it was run: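 Fluorescence intensity from cleaved LiveBLAzer B/G substrate (2 h, room temperature) quantified CRE-bla activity in HEK 293T cells exposed 3 h to compound with 0.25 uM final NKH477.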

[15] = target: Beta-2 adrenergic receptor (Homo sapiens) (UniProt P07550); test: Adrenergic beta2 receptor (ADRB2) small molecule antagonists, cell-based qHTS assay (AID 1963592); also: series mostly up to about 92 µM; nearly all actives have a fitted effect of over 50% in size
Beta-2 adrenergic receptor (Homo sapiens), sequence (P07550 whole entry, looked up): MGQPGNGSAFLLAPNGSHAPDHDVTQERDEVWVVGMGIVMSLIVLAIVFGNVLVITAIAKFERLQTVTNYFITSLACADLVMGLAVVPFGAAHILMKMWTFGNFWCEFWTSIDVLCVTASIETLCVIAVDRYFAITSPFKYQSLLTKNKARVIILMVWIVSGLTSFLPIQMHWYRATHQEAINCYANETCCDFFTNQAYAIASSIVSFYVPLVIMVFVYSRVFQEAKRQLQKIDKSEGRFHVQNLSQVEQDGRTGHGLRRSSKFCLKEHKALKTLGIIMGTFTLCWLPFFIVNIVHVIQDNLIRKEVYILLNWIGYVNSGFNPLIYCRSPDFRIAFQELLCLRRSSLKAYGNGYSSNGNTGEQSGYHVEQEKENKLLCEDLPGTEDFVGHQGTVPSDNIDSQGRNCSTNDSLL
How it was run: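 Assay format: CHO-ADRB2 cells, 18-20hr seeding at 37C/5% CO2, then compound plus 1nM isoproterenol agonist mix for 0.5hr RT. Homogeneous time-resolved fluorescence cAMP detection after 1hr, expressed as 665/615 nm ratio.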

[16] = target: Beta-2 adrenergic receptor (Homo sapiens) (UniProt P07550); test: Adrenergic beta2 receptor (ADRB2) small molecule agonists, cell-based qHTS assay (AID 1963593);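 also: CHO cells stably overexpressing human ADRB2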
How it was run: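 CHO cells stably over-expressing ADRB2 were plated overnight at 37C, then dosed with compounds plus a stimulation mix containing 100uM IBMX and 25uM Ro-20-1724 for 0.5hr at room temperature. cAMP was measured by HTRF competition, 1hr.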

[17] = target: D(2) dopamine receptor (Homo sapiens) (UniProt P14416); test: Dopamine D2 receptor (DRD2) small molecule agonists, cell-based qHTS assay (AID 1963594); also: nearly all actives have a fitted effect of over 35% in size
D(2) dopamine receptor (Homo sapiens), sequence (P14416 whole entry, looked up): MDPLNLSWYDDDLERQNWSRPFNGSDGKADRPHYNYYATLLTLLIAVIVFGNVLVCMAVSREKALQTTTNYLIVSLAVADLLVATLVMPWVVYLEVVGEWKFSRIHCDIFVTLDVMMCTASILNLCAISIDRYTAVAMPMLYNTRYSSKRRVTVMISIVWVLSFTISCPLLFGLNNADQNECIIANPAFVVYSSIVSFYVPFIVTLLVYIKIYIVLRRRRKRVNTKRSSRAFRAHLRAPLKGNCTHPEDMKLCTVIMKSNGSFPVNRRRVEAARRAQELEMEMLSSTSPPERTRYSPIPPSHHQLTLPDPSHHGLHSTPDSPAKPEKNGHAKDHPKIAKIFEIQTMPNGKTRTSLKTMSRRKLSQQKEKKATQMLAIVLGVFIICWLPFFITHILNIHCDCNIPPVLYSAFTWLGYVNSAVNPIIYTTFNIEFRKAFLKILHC
How it was run: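 cAMP accumulation in DRD2-HEK293 cells measured by HTRF after 1 h detection; compounds added 10 min before NKH477 (200nM […]) forskolin-analogue stimulation, 30 min at room temperature, with Ro20-1724 present at 0.1 mM final.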

[18] = target: D(2) dopamine receptor (Homo sapiens) (UniProt P14416); test: Dopamine D2 receptor (DRD2) small molecule antagonists, cell-based qHTS assay (AID 1963595; active = well fitted inhibition curve with a large enough effect in the signal ratio in the repeat runs, with a control signal flat; the % refers to the signal ratio)
How it was run: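 Stable D2 receptor HEK293 line, 24 h after seeding. Compound preincubated 10 min, then quinpirole (12 nM) with forskolin analogue NKH477 (200 nM), 30 min, room temperature. Detection by time-resolved FRET of cAMP.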

[19] = target: Muscarinic acetylcholine receptor M1 (Homo sapiens) (UniProt P11229); test: Cholinergic receptor muscarinic 1 (CHRM1) small molecule antagonists, cell-based qHTS assay (AID 1963588); also: nearly all actives have a fitted effect of over 40% in size
How it was run: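 Compounds were tested at 15 concentrations in three independent runs. Dye-loaded CHRM1-CHO cells were exposed 5 min at room temperature before stimulation by acetylcholine added at 50nM. Intracellular calcium was read kinetically on FDSS for 3 min.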

[20] = target: 5-hydroxytryptamine receptor 2A (Homo sapiens) (UniProt P28223); test: 5-hydroxytryptamine receptor 2A (HTR2A) small molecule antagonists, cell-based qHTS assay (AID 1963586); also: nearly all actives have a fitted effect of over 45% in size
How it was run: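 CHO cells stably expressing human HTR2A were plated for 18 h at 37 C, then loaded with calcium dye for 1 h. Compounds were preincubated 5 min at room temperature before DOI (4 nM solution) was added. Kinetic fluorescence was read for 3 min.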

Measured: Potency

CN(C)CCN1C(=O)c2ccccc2N(C)c2ccccc21
not listed: [19] | [20]
inactive: all other assays above

C=C(C)C(=O)OCCN(CC)CC
not listed: [11] | [12] | [16] | [20]
inactive: all other assays above

CCN(CC)C(C)CN1c2ccccc2Sc2ccccc21 (stereo unspecified)
not listed: [13] | [16] | [19] | [20]
inactive: all other assays above

Cc1ccc(Cl)cc1Cl
not listed: [10] | [16] | [19]
inactive: all other assays above

C[C@@H]1C[C@H]2[C@@H]3CCC4=CC(=O)C=C[C@]4(C)[C@@]3(F)[C@@H](O)C[C@]2(C)[C@@]1(O)C(=O)CO
not listed: [11] | [12] | [16] | [19] | [20]
inactive: all other assays above

CCN(CC)C(=O)/C(C#N)=C/c1cc(O)c(O)c([N+](=O)[O-])c1
not listed: [10] | [13] | [14] | [16] | [17]
inactive: all other assays above

CN=C(NC#N)Nc1ccc(C2=NNC(=O)CC2C)cc1 (stereo unspecified)
not listed: [10] | [16] | [17]
inactive: all other assays above

CCOC(=O)c1ccc(NC(=O)CN2CCCCC2)cc1
not listed: [10] | [16] | [20]
inactive: all other assays above

Reference: PubChem BioAssay (Tox21)
